# Screening data from PubChem.
# Rows were chosen to be rich in hits. Some 9.3% of all compounds tested hit in one or more screens of this group.
# NPC1 prom act – activates the NPC1 promoter | Potency, µM (top dose mostly 9.22 µM), usual class: activators | Huh7 NPC1 promoter luciferase reporter, 24 h | hit rate 2.4% among 320,000; note: nearly all actives have a fitted effect of over 60% in size
#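 Cells: Huh7 expressing luciferase under the NPC1 promoter, 1500/well. Seeded 2 h, compound added, incubated 24 h at 37 °C. Luciferase reagent, 10 min ambient, then luminescence.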
# SMN2 splice up – increases expression of the SMN2 splice variant; HEK293 SMN2-luciferase splicing reporter, luminescence, 30-36 h; Potency, µM (doses to about 46.1 µM), actives largely listed as activators; hit rate 2.8% among 210,000; AID 1458; note: nearly all actives have a fitted effect of over 55% in size
#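 HEK293 cells carry an SMN2 minigene-luciferase reporter in which exon 7 inclusion puts luciferase in frame. Cells were seeded at 2000 cells/well, attached for 10-12 hours, then exposed to compounds for 30-36 hours at 37C before ONE-Glo luminescence.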
# ELG1 genotox – inducers of genotoxicity in HEK293T ELG1-luciferase cells; HEK293T ELG1-luciferase reporter, luminescence, 16 h; Potency, µM (series often up to 46 µM), hits mostly activators; hit rate 1.3% among 330,000; AID 504466; note: nearly all actives have a fitted effect of over 60% in size
#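 HEK293T cells expressing luciferase-tagged ELG1 were treated with compound or DMSO for 16 hr at 37°C. Luciferase activity was then read after 30 min with ONE-Glo at room temperature; rising signal flags genetic stress.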
# Rab9 prom act – activators of Rab9 promoter; Potency, µM (top dose mostly 9.22 µM), most hits filed as activators; hit rate 2.8% among 320,000; Huh7 Rab9 promoter-luciferase reporter, luminescence, 24 h; AID 485297; note: nearly all actives have a fitted effect of over 60% in size
#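 Quantitative HTS format; Huh7 Rab9-luciferase reporter cells (1500/well) receive compound 2 h post-plating, incubate 24 h at 37 °C, then get luciferase reagent for 10 min before luminescence reading.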
# ELG1 DNA repair – ELG1-dependent DNA repair inhibition; hit rate 2.3% among 330,000; Potency, µM (top dose mostly 46.1 µM), most hits filed as inhibitors; HEK293T ELG1-luciferase reporter, luminescence, 16 h; DNA damage induced by 5-fluorouridine; AID 504467; note: nearly all actives have a fitted effect of over 55% in size
#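 Overnight (16 hr) co-exposure of 2,000 cells/well to 5-fluorouridine and compound at 37 °C preceded detection. Luciferase was quantified via ONE-Glo luminescence; loss of signal denotes inhibition.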
# FLuc counter – inhibits or activates purified firefly luciferase, miR-21 counter-screen; purified FLuc, Km substrates, luminescence inhibition; Potency, µM (top dose mostly 57.5 µM), hits mostly inhibitors; hit rate 6.9% among 360,000; note: nearly all actives have a fitted effect of over 55% in size
# Target sequence (P08659 whole entry, looked up): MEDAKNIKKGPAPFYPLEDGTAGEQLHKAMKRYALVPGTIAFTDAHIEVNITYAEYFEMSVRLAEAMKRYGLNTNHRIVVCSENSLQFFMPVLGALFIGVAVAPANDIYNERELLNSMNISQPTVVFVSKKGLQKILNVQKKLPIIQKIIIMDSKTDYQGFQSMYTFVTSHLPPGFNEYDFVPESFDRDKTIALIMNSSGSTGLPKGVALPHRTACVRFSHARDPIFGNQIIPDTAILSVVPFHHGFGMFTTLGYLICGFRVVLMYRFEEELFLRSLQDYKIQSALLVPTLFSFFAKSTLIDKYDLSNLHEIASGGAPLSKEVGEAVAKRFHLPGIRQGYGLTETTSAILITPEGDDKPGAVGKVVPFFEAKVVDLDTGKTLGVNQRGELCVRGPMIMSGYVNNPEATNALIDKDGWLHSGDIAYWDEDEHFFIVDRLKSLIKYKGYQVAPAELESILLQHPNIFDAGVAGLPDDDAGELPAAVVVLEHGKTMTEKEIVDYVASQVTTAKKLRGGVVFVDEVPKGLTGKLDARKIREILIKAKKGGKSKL
#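 Biochemical qHTS of compounds, final roughly 60 µM downward over six points, against 10 nM purified firefly luciferase using Km concentrations of substrates (10 uM D-luciferin, 10 uM ATP) in Tris acetate pH 7.5 buffer; luminescence output.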
# A number is an active result; – = inactive; ? = inconclusive; · = no result shown; [ ] = another dose, or the depositor's remark. Calls come from the whole dose curve; as a rule, active = well fitted curve in the direction sought with a large enough effect; inconclusive = small, poorly fitted or top-dose-only effect, or another doubt; inactive = no such curve, though single readings can be large; an effect the other way counts as inactive or inconclusive.
SMILES,NPC1 prom act,SMN2 splice up,ELG1 genotox,Rab9 prom act,ELG1 DNA repair,FLuc counter
CCc1ccc(-c2cnc3ccccc3n2)cc1NC(=O)CNC(=O)c1ccccc1,3.55µM,·,3.66µM,3.98µM,?,2.69µM
O=C1c2ccccc2C(=O)N1c1ncc(Cc2ccc(Cl)cc2)s1,–,–,–,–,?,–
CCOC(=O)CSc1nc2ccc(NC(=O)c3ccc(C)cc3)cc2s1,·,·,·,·,·,5.4µM
C/C(=C\c1ccccc1)C(=O)Nc1nccs1,2.5µM,11µM,?,3.5µM,?,9.5µM
COc1ccc(-c2csc(N(CCCN3CCOCC3)C(=O)c3ccco3)n2)cc1,–,–,–,–,16.4µM,–
Cc1cc(C)c2nc(NC(=O)c3ccco3)sc2c1,2.82µM,·,0.651µM,0.562µM,?,0.536µM
O=C(O)c1c(-c2ccccc2)oc2ccc(OCc3ccc(Cl)c(Cl)c3)cc12,·,–,·,·,·,15µM
CC1=CN2C(=N)/C(=C/c3ccc([N+](=O)[O-])o3)C(=O)N=C2S1,–,–,–,–,?,13µM
COc1cccc(C(=O)/C=C/Nc2ccc(S(=O)(=O)Nc3onc(C)c3C)cc2)c1,–,–,–,–,?,15.1µM
N#C/C(=C\c1c(F)cccc1Cl)S(=O)(=O)c1ccccn1,–,·,–,–,–,–
CCCc1cc2c(=O)c(-c3ccccn3)coc2cc1OC,2µM,?,?,1.58µM,?,4.78µM
CC(C)c1ccc(NC(=O)c2ccc3snnc3c2)cc1,–,·,–,–,–,–
N#Cc1c(/N=C/c2ccc(-c3ccccc3C(=O)O)o2)sc2c1CCCC2,1.78µM,·,14.6µM,0.708µM,?,0.757µM
c1ccc(-c2csc(Nc3ccc4c(c3)OCCO4)n2)cc1,·,4µM,·,·,·,0.54µM
COc1ccc(N(CC(=O)N/N=C/c2ccc3c(c2)OCO3)S(=O)(=O)c2ccccc2)cc1,–,–,–,–,–,–
CCOC(=O)c1c(NC(=O)OC)sc(C(=O)N(C)C)c1C,–,–,–,–,–,–
COCCCn1c(SCC(=O)n2c(C)c(C)c3ccccc32)nnc1-c1ccoc1C,–,–,18.4µM,–,?,–
Cc1cc(NC(=O)c2cc([N+](=O)[O-])cc([N+](=O)[O-])c2)n(-c2ccccc2)n1,–,–,–,–,–,–
COC(=O)CCC(=O)Nc1cccc2ccccc12,–,–,–,–,–,–
CCOc1ccc(OCC)c(Nc2cc(C)nc3ncnn23)c1,–,11µM,21µM,–,?,–
c1ccc(Nc2nc3ccccc3n3cnnc23)cc1,–,–,–,–,–,–
O=C(Cn1ncc2c(=O)oc3ccccc3c21)NCc1ccccc1Cl,·,–,·,·,·,–
COc1ccc(-c2c(C(C)=O)c(C)nc3sc4c(=O)[nH]nnc4c23)cc1,–,–,–,–,–,–
CN(C)Cc1cc(C(C)(C)C)cc(CN(C)C)c1O,·,–[9.22 µM],·,·,·,·
Cc1csc(SC(C)C(=O)NC2CCCCC2C)n1 (centres undefined),–,·,–,–,–,–
SMILES,NPC1 prom act,SMN2 splice up,ELG1 genotox,Rab9 prom act,ELG1 DNA repair,FLuc counter
Cc1cc([N+](=O)[O-])nn1CCCC(=O)NC(C)c1ccccc1 (centres undefined),?,–,–,–,–,–
CS(=O)(=O)c1ccccc1C(=O)Nc1ccc(-c2nc3ccccc3o2)cc1,?,·,–,?,?,24µM
Cc1cccn2c(=O)c(C=O)c(N3CCC4(CC3)OCCO4)nc12,–,·,–,–,–,–
O=C(O)Cc1ccc(NC(=O)COc2ccc3ccccc3c2)cc1,–,·,–,–,–,19µM
COc1cc(N=Nc2c(O)c3ccccc3[nH]c2=O)c(OC)cc1N=Nc1ccccc1,–,·,–,–,–,15µM
Cc1ccc(S(=O)(=O)N2CCN(c3cc4c(cc3[N+](=O)[O-])n(C)c(=O)n4C)CC2)cc1,–,–,–,–,7.3µM,–
COc1ccc(-n2ncc3c(NCc4cccs4)ncnc32)cc1,2.5µM,?,?,1.1µM,?,9.5µM
O=C(Nc1nccs1)c1ccc(Br)cc1,2.5µM,·,?,2.2µM,?,9.5µM
CCOc1ccc(N(C(=O)c2snc(C(N)=O)c2N)C(C(=O)NCC2CCCO2)c2ccco2)cc1 (centres undefined),–,·,–,–,–,–
COc1ccccc1C(=O)NCC(=O)N/N=C/c1ccncc1,–,–,–,–,–,–
COCCCNC(=O)CCC(=O)Nc1ccc2nc(N3CCOCC3)cc(C)c2c1,–,?,–,?,?,?
COc1ccc(/C=C(\C#N)C(=O)OCC(=O)Nc2ccc(-c3nc4ccc(C)cc4s3)cc2)cc1,0.447µM,2.51µM,0.651µM,0.398µM,?,1.69µM
Clc1ccc(-c2cnc3ccccc3n2)cc1,3.16µM,12.6µM,?,3.98µM,?,4.78µM
O=C(Nc1cc(C(F)(F)F)ccc1N1CCOCC1)c1ccccc1F,–,–,–,–,–,–
CCOc1ccc(CCNC(=O)c2nn(C)c3c2CS(=O)(=O)c2ccccc2-3)cc1,–,·,–,–,?,–
Oc1ccccc1/C=N/NC(=S)NCCc1ccccc1,–,·,–,–,–,26.9µM
OC1c2ccccc2-c2nc3ccccc3cc21 (centres undefined),·,14µM,·,·,·,·
COc1ccc(/C=C/C(=O)c2ccc(O)cc2O)cc1,·,–,·,·,·,·
O=C(O)c1ccc(/C=N/Nc2ccc(Cl)nn2)cc1,–,·,–,–,–,–
Cc1nc(N/N=C/c2ccccn2)sc1C,–,·,0.13µM,–,?,0.151µM
COc1ccc(-c2nnc3n(CCc4ccccc4)c(=O)c4ccccc4n23)cc1OC,–,·,–,–,6.5µM,–
Cc1ccccc1NC(=O)Nc1ccc(C(F)(F)F)cc1,–,·,–,2.2µM,?,2.4µM
COc1ccc(Nc2nc(N)nc(CSc3nnc(C)s3)n2)cc1,–,22µM,?,?,?,27µM
O=C(N/N=C/c1ccco1)c1cc(-c2ccccc2)nc2ccccc12,–,·,–,–,?,21.3µM
COc1ccc(CCC(=O)NCCc2nc3ccccc3[nH]2)cc1,–,–,–,–,–,–
SMILES,NPC1 prom act,SMN2 splice up,ELG1 genotox,Rab9 prom act,ELG1 DNA repair,FLuc counter
O=C(O)CCCNC(=O)/C=C/c1ccco1,–,·,–,–,–,–
COc1ccccc1CNC(=O)Cc1ccc(Br)cc1,–,–,–,–,–,–
COc1ccc(C(=O)Nn2c(SCC(=O)c3ccc(Cl)cc3)nc3ccccc3c2=O)cc1,0.45µM,–,?,0.5µM,?,4.8µM
Cc1ccc2[nH]c3c(c2c1)CCCC3C(N)=O (centres undefined),–,–,–,–,–,–
Cc1c(/C=N\NC(=O)c2ccc([N+](=O)[O-])cc2)cnn1C,–,–,–,–,–,–
CCc1ccc(N(CC)C(=O)Cn2c(=O)oc3ccccc32)cc1,·,–,·,·,·,–
